# Data published in PMC7862700, “An all-to-all approach to the identification of sequence-specific readers for epigenetic DNA modifications on cytosine”.
# Experiments:
# Experiment in all cases: DAPPL (digital affinity profiling via proximity ligation, sequencing); 10 mM Tris-HCl pH 7.5, 50 mM NaCl, 1 mM DTT, 4% glycerol, room temperature, 30 min; GST-TFs on glutathione beads, 16-mer random dsDNA library, 0.1% formaldehyde crosslink after washing; high values mean tight binding
# Details in all cases: protein: recombinant; tags: N-terminal GST; dsDNA, one strand shown
# ELK1 = biological target: T1, ELK1 (Homo sapiens, UniProt P19419 1-428)
# T1 sequence: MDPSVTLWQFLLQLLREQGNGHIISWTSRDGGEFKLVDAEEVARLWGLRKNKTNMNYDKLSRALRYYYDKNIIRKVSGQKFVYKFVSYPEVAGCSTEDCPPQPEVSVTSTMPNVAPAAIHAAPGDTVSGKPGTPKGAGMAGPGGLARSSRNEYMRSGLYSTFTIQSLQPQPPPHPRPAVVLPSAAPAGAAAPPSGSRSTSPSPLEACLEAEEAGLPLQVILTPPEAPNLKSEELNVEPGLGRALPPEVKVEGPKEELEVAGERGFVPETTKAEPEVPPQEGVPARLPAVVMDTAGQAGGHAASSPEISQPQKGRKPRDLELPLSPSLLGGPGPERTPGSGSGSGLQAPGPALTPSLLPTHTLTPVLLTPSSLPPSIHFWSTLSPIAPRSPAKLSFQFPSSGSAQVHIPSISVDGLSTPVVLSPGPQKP
# Method in brief: (§1)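 Yeast served to express human transcription factors as GST fusions, which were then captured on glutathione beads and labelled with DNA barcodes. Pooled with a tag-only sample, they were incubated with 200 nmole of a 16-mer random double-stranded DNA library for 30 min at room temperature in Tris/NaCl/DTT/glycerol buffer, washed, crosslinked with 0.1% formaldehyde, ligated by proximity, amplified by PCR and sequenced. Dividing each hexamer's read frequency for a factor by its frequency for the tag-only sample gives the binding signal.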
# GABPA = biological target: T2, GABPA (Homo sapiens, UniProt Q06546 1-454)
# T2 sequence: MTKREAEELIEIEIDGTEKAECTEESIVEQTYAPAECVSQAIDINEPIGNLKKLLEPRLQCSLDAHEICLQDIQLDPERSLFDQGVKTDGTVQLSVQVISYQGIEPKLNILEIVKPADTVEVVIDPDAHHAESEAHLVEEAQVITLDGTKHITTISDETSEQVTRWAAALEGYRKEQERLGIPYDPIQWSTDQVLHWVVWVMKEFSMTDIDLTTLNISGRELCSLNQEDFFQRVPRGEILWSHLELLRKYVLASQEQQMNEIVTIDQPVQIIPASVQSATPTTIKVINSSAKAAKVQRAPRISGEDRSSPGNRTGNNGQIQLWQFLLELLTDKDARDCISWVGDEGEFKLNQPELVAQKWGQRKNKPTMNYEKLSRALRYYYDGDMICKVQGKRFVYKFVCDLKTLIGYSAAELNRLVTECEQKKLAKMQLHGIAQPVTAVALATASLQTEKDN
# Method in brief: as §1
# ERG = biological target: T3, ERG (Homo sapiens, UniProt P11308 1-479)
# T3 sequence: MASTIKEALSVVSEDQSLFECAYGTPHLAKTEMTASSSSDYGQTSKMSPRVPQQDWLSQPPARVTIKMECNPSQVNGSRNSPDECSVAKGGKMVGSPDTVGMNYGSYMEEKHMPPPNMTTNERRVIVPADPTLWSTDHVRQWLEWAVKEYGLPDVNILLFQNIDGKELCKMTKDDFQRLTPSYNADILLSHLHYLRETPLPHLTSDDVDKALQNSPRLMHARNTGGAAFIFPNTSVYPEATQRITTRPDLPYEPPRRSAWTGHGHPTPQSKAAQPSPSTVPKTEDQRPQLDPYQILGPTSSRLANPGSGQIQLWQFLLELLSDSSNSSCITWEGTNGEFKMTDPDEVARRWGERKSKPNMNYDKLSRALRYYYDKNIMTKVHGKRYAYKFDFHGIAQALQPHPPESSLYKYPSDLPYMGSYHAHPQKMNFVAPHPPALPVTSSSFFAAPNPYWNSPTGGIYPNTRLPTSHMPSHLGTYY
# Method in brief: as §1
# ELF1 = ELF1 (Homo sapiens, UniProt P32519 1-619)
# Method in brief: as §1
# EHF = biological target: T4, EHF (Homo sapiens, UniProt Q9NZC4 1-300)
# T4 sequence: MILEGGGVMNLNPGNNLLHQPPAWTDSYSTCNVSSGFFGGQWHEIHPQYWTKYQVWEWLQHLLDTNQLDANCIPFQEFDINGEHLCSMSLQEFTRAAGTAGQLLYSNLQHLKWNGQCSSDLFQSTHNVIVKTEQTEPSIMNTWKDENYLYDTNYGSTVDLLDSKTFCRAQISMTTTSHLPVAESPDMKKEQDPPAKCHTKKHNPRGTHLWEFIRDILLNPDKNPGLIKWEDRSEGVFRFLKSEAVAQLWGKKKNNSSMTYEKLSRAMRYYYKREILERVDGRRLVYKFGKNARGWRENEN
# Method in brief: as §1
# SPIB = SPIB (Homo sapiens, UniProt Q01892 1-262)
# Method in brief: as §1
# FEV = biological target: T5, FEV (Homo sapiens, UniProt Q99581 1-238)
# T5 sequence: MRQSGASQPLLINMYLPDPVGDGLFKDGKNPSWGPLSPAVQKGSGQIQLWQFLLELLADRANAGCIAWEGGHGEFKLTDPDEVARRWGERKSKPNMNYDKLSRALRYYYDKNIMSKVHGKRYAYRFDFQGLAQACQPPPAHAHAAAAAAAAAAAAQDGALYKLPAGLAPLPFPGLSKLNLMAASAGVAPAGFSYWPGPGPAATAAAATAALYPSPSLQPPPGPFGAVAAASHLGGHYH
# Method in brief: as §1
# ETV5 = ETV5 (Homo sapiens, UniProt P41161 1-510)
# Method in brief: as §1
# ELF4 = ELF4 (Homo sapiens, UniProt Q99607 1-663)
# Method in brief: as §1
# ELK4 = biological target: T6, ELK4 (Homo sapiens, UniProt P28324-2 1-405)
# T6 sequence: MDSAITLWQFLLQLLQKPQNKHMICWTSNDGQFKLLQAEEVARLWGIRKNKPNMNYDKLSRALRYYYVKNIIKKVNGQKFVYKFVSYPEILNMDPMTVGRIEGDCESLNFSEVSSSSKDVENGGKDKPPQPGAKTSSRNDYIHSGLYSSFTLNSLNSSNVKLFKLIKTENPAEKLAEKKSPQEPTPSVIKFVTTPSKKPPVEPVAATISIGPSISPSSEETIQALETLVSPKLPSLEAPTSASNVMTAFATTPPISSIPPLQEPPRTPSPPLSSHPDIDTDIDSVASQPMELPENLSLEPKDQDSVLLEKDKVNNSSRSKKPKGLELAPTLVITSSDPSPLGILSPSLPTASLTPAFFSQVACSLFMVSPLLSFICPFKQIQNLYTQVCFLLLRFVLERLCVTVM
# Method in brief: as §1
# Chain of SPIB (Q01892 whole entry): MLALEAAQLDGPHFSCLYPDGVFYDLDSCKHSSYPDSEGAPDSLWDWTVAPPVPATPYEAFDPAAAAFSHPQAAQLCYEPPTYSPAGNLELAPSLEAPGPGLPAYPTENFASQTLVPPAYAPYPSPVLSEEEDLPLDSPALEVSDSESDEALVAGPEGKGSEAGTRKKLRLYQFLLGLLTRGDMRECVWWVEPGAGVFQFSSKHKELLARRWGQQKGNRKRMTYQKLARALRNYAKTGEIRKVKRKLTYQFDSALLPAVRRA
# Chain of ELF1 (P32519 whole entry): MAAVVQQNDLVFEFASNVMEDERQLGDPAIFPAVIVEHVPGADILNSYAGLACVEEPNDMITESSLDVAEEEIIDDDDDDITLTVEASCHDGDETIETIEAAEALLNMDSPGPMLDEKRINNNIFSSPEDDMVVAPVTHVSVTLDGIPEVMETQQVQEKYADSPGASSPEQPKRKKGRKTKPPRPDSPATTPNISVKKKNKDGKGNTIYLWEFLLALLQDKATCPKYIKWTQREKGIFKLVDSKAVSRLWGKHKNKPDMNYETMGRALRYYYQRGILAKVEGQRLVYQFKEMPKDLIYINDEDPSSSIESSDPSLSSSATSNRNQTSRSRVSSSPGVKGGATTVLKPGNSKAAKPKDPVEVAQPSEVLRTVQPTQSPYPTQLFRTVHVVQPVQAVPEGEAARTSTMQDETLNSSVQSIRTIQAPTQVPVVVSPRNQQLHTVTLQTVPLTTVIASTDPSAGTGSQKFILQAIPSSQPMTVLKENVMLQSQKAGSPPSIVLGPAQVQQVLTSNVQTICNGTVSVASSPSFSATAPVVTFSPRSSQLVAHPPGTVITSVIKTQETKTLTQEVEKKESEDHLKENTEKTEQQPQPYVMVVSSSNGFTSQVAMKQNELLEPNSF
# Chain of ETV5 (P41161 whole entry): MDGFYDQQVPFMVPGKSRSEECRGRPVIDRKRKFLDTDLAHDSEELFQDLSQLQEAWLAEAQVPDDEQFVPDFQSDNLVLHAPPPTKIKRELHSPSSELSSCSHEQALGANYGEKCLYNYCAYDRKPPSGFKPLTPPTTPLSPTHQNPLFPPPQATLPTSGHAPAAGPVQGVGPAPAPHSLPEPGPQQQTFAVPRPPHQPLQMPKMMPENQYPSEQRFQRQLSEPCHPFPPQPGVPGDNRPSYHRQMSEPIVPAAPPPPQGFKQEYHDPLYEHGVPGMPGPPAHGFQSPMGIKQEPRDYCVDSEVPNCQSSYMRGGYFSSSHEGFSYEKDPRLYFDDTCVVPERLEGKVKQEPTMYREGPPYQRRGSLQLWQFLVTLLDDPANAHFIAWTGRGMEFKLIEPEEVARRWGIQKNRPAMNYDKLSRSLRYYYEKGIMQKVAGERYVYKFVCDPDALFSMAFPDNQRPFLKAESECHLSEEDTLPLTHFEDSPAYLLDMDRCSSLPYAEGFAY
# Chain of ELF4 (Q99607 whole entry): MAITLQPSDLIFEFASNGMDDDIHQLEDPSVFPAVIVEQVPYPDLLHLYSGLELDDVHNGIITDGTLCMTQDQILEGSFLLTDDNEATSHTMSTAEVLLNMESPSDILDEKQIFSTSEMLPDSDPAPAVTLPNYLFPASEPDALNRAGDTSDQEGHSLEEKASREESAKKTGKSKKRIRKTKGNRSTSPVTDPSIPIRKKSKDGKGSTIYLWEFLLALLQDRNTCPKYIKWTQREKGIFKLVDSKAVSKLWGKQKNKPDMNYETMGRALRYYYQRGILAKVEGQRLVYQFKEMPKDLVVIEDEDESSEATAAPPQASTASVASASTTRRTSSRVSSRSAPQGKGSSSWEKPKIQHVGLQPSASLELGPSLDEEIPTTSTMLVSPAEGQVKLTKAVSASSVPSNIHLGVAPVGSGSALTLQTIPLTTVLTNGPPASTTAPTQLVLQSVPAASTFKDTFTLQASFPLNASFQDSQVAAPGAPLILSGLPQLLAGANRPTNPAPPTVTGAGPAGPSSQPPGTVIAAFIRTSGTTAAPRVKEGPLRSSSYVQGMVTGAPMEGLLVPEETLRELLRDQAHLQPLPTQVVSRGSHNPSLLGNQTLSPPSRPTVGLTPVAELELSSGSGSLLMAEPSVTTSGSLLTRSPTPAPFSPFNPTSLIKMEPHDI
sequence,measurement,setting,value
CCCCCC,binding signal,ELK1,"1.04 fold enrichment (6-mer frequency, TF over GST control)"
same,binding signal,GABPA,"1.08 fold enrichment (6-mer frequency, TF over GST control)"
same,binding signal,ERG,"1.07 fold enrichment (6-mer frequency, TF over GST control)"
same,binding signal,ELF1,"1.08 fold enrichment (6-mer frequency, TF over GST control)"
same,binding signal,EHF,"1.06 fold enrichment (6-mer frequency, TF over GST control)"
same,binding signal,SPIB,"1.1 fold enrichment (6-mer frequency, TF over GST control)"
same,binding signal,FEV,"1.03 fold enrichment (6-mer frequency, TF over GST control)"
same,binding signal,ETV5,"1.09 fold enrichment (6-mer frequency, TF over GST control)"
same,binding signal,ELF4,"1.16 fold enrichment (6-mer frequency, TF over GST control)"
same,binding signal,ELK4,"1.23 fold enrichment (6-mer frequency, TF over GST control)"
